p97 ATPase inh = inhibitors of human p97 ATPase, primary screen, biochemical; 0.42% of 220,000 active; recombinant p97 ATPase, Kinase-Glo ATP luminescence, 3 h; inhibition, % at 8 µM; in the data active means inhibition above about 15%;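 further: 0% = DMSO vehicle and 100% = wells lacking enzyme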
Hck-Nef inh = inhibitors of Nef-activated human Hck kinase, primary screen, biochemical, Z-Lyte FRET, 384-well, Hck-YEEI; Tyrosine-protein kinase HCK (Homo sapiens), P08631; Recombinant Hck-YEEI plus Nef, Z-Lyte FRET kinase assay; inhibition, % at 20 µM; 0.68% of 220,000 active; AID 463187, 2010;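 active means Hck-Nef kinase inhibition above about 50%, limit read from the data; inactive means inhibition below that limit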;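 further: 0% = DMSO with Hck plus Nef and 100% = Hck alone without Nef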
EP2 antag = human EP2 receptor antagonists, primary screen, TR-FRET cAMP, C6 glioma cells | Prostaglandin E2 receptor EP2 subtype (Homo sapiens), P43116 | C6 glioma cells expressing human EP2; cells stimulated with saturating PGE2 | inhibition, % at 25 µM | 0.52% of 260,000 active | AID 1422, 2008;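 active means percent inhibition above 40 after rounding to a whole number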;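 further: rat C6 glioma host cells with rolipram phosphodiesterase inhibitor present; the protocol text gives 20 µM as final concentration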
Arbovirus anti = antivirals against arbovirus infection, primary screen, cell-based, full library, 10K replicate subset | arbovirus infection cell-based antiviral screen | inhibition, % at 10 µM | 0.37% of 200,000 active | AID 1251, 2008; in the data active means inhibition above about 30%
EP2 mod = EP2 receptor modulators, cAMP readout, primary screen, cell-based, HTRF cAMP, PGE2 stimulation; Prostaglandin E2 receptor EP2 subtype (Homo sapiens), P43116; EP2-expressing cells, cAMP HTRF FRET, PGE2 co-stimulation; induction, % at 25 µM; 0.83% of 260,000 active; AID 940, 2007;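 active means compounds whose cAMP rise, as percent of the full-agonist control response, exceeds 60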;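 further: rat C6 glioma line stably carrying human EP2 under a CMV promoter; the protocol text gives 20 µM as final concentration; 100% = response of wells given 1 µM PGE2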
Hck-Nef confirm = retest of Hck:Nef kinase inhibitor hits, confirmation, biochemical, Z-Lyte FRET, 384-well, p-Tyr peptide counterscreen. Recombinant Hck-YEEI:Nef, Z-Lyte FRET kinase assay. calls only at 10 µM. shares compounds with Hck-Nef inh. 28% of 1,300 active. AID 463188, 2010;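 active means average inhibition of at least 50%, with Z-scores no higher than 3 in both the phospho-tyrosine peptide and fluorescence counterscreens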
The depositor's hits bear a star; i = inactive; / = not tested or not shown; + = active, no number. A selection: hits, their analogues and other compounds. The true share with any hit is near 2.4%.

SMILES	p97 ATPase inh	Hck-Nef inh	EP2 antag	Arbovirus anti	EP2 mod	Hck-Nef confirm
O=c1c2c3c(sc2[nH]c(=S)n1Cc1ccco1)CCC3	11	81*	40*	/	44	i
CC(=O)OCC1=C(C(=O)O)N2C(=O)C(NC(=O)c3ccc(COc4ccc(Cl)cc4)o3)C2SC1 (stereo unspecified)	7	64*	5	-2	18	i
S=c1[nH]nc(-c2cc(-c3ccccc3)n[nH]2)n1/N=C/C=C/c1ccco1	8	71*	14	/	-19	i
Cc1ccc2nc(NC(=O)CSc3ncnc4c3oc3ccccc34)sc2c1	3	5	/	-14	-9	/
COc1cc(NS(=O)(=O)c2ccc(NC(=S)NC(=O)/C=C/c3ccco3)cc2)ncn1	1	91*	34	9	-82	+
O=C(NN1C(=O)/C(=C/c2cccs2)SC1=S)c1ccncc1	5	22	17	/	-8	/
CC(C)=CCc1c2c(c3occ(-c4ccc(O)cc4)c(=O)c3c1O)C=CC(C)(C)O2	2	17	12	-27	37	/
O=C(/C=C/c1ccco1)NC(=S)Nc1ccccc1N1CCCC1	8	21	2	13	6	/
O=C(O)c1cc(N2N=C(C(F)(F)F)/C(=C/C=C/c3ccco3)C2=O)ccc1Cl	13	97*	23	16	-3	+
COc1ccc(NC(=O)N(Cc2cc3ccc(C)cc3[nH]c2=O)C2CCCC2)cc1	/	/	15	/	-25	/
COc1cc(-c2nnc(-c3ccc(C)cc3)o2)cc(OC)c1OC	/	/	2	/	-40	/
FC(F)(F)c1cc(C(F)(F)F)c2ccc(Oc3ccccc3)nc2n1	2	4	8	0	17	/
COc1ccc(OC)c(S(=O)(=O)Nc2ccc(O)c3ccccc23)c1	-4	5	42*	-37	-27	/
O=C(CN1CCC(c2ccc(F)cc2)CC1)Nc1nccs1	/	/	2	/	-55	/
O=C(NC(=S)Nc1ccc(Cc2ccncc2)cc1)c1ccc(F)cc1	1	68*	7	-1	-64	i
CC(=O)OCC1=C(C(=O)O)N2C(=O)C(NC(=O)CCn3nc(C(F)(F)F)c(Br)c3C3CC3)C2SC1 (stereo unspecified)	4	60*	5	0	27	i
CCC(c1nnnn1Cc1ccco1)N(Cc1ccco1)Cc1cc2cccc(C)c2[nH]c1=O (stereo unspecified)	/	/	6	/	57	/
Fc1c(F)c(C(F)(F)F)c(F)c(F)c1N/N=C\c1cccs1	-6	-1	124*	-16	-47	/
O=C(c1cc2sccc2n1Cc1ccccc1)N(Cc1ccco1)Cc1cccs1	/	/	5	/	54	/
Cc1cccc2cc(C#N)c(SCC(=O)Nc3ccc(N4CCOCC4)cc3)nc12	/	/	19	/	4	/
CC1CCN(C(=O)CSc2nc(-c3ccc(F)cc3)cc(C(F)(F)F)n2)CC1	/	/	11	/	14	/
CCOC(=O)c1ccc2c(c1)C1C=CCC1C(C(=O)O)N2 (stereo unspecified)	2	59*	18	0	23	+
CC(C)(C)n1nc(-c2ccc(Cl)cc2)c2c(N)ncnc21	-7	105*	9	-11	41	+
COc1cccc(/C=C/C(=O)c2cccc([N+](=O)[O-])c2)c1	1	15	12	-13	3	/
Cc1nc2sccn2c1CN(CCCn1ccnc1)Cc1ccccc1F	/	/	7	/	-12	/
SMILES	p97 ATPase inh	Hck-Nef inh	EP2 antag	Arbovirus anti	EP2 mod	Hck-Nef confirm
CCCN1C(=O)/C(=c2\sc3nc(=O)c(Cc4ccc(C)cc4)nn3c2=O)c2ccccc21	-2	52*	7	6	18	i
CCS/C(N)=N/N=C/c1cc(C)ccc1O	-2	51*	8	-4	-32	i
Cc1c(Cl)cccc1NS(=O)(=O)c1ccc2c(c1)C1C=CCC1C(c1ccc(C(=O)O)cc1)N2 (stereo unspecified)	36*	63*	7	-4	7	+
COc1ccc(-c2cnnc(N/N=C/c3ccc(O)cc3)n2)cc1	-2	71*	4	-4	-57	i
N#C/C(=C(/O)COC(=O)Cc1c[nH]c2ccccc12)c1nc2ccccc2[nH]1	8	60*	5	-17	-9	+
Cc1ccsc1/C=N\Nc1cn[nH]c(=O)c1Cl	3	74*	3	-10	-23	+
CN(CCc1ccccn1)c1ccc2c(c1)C(=O)c1ccccc1-2	/	/	75*	/	-63	/
CC1(C)CC(N(Cc2cccnc2)Cc2cccc(F)c2)CC(C)(C)N1	/	/	11	/	11	/
Cc1cc2cc(C(c3nnnn3Cc3ccco3)N3CCN(c4ccccc4)CC3)c(=O)[nH]c2cc1C (stereo unspecified)	/	/	13	/	-9	/
COc1ccc(C(=O)NCC2CCN(c3nc(C)cc(C)n3)CC2)cc1OC	/	/	13	/	-46	/
O=C1c2[nH]nc(-c3ccccc3O)c2C(c2cccc(Cl)c2)N1CC1CCCO1 (stereo unspecified)	4	2	/	25	21	/
CC(=O)CSc1nc2ccc(Nc3nc(N4CCOCC4)nc(N4CCOCC4)n3)cc2s1	1	6	4	-21	-28	/
CCOc1cc(Br)c(Br)c(C=Nc2ccc(NC(C)=O)cc2)c1O	4	63*	21	-5	37	/
CCCc1nc2ccc(NC(=O)C(C)(C)C)cc2c(=O)n1Cc1ccccc1Cl	/	/	5	/	-34	/
CC[C@H](Cn1nnc2ccccc2c1=O)NC(=O)Cc1ccc(F)cc1	/	/	/	/	12	/
CCOc1ccc2[nH]c(=O)c(CN(Cc3ccccc3)C(=S)NC3CCCCC3)cc2c1	/	/	5	/	-29	/
COc1cccc(C(O)CN2CCC3(CC2)CC(O)c2cc(C)c(C)cc2O3)c1 (stereo unspecified)	/	/	9	/	-59	/
Oc1[nH]c2ccccc2c1N=Nc1ncnc2c1oc1ccccc12	3	56*	2	/	-35	i
CCn1c(COc2ccc(Cl)c(C)c2)nnc1SCC(=O)c1cc(OC)ccc1OC	/	/	6	/	49	/
Cc1csc(SCCn2c(N3CCCC3)nc3c2c(=O)[nH]c(=O)n3C)n1	15*	1	15	5	9	/
Cc1cc(-c2csc(NC(=O)c3ccc(=O)[nH]c3)n2)c(C)n1Cc1ccco1	51*	81*	15	/	-18	i
Cc1ccc(-n2c(C)cc(/C=C3/C(=N)N4C(c5ccccc5)=CSC4=NC3=O)c2C)cc1	2	1	6	0	21	/
Cc1nc(C)n(CCC(=O)O)n1	/	/	12	/	3	/
CCCCCCn1c(CN2CCC(C)CC2)nc2c1c(=O)n(C)c(=O)n2C	-6	-11	6	-6	63*	/
CCCCNC(=O)C(=O)N/N=C/c1ccc(OCC(=O)Nc2cccc(OC)c2)c(OC)c1	3	71*	5	-6	4	+

Assay outcomes as filed in PubChem.
